This is part of a sample that, as a whole, favours compounds with a hit. Of some 79,000 tested, about 15% had one in any assay. Unmarked numbers belong to inactive results. Active and inactive are the calls of the source. No stated cut-off is given here; in the data, active means growth inhibition above about 70%; inactive means the rest.
Assay: NCI Yeast Anticancer Drug Screen. Data for the wt2 strain (AID 169);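 further: 0% = growth of vehicle-treated yeast cultures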
Settings: S. cerevisiae wt2 strain growth inhibition, stronger effect = higher value
Protocol: Growth inhibition of yeast strains with defined genetic alterations is measured as a screen for potential anti-cancer activity. Selected strains with alterations in DNA damage repair or cell cycle control were exposed to compounds and growth inhibition was measured relative to vehicle treated controls. The strain used in this assay is wt2

| SMILES | growth inhibition (at 1.2 µM) [%] | growth inhibition (at 3.7 µM) [%] | growth inhibition (at 11.0 µM) | growth inhibition (at 33.0 µM) | growth inhibition (at 100.0 µM) |
| --- | --- | --- | --- | --- | --- |
| O=[N+]([O-])c1cccc2nc3ccccc3c(NCCC[N+]3([O-])CCCCC3)c12 | 0 | 6 | 25% | 85% (active) | 96% (active) |
| CCN(CC)CCOc1cc(C)c2cc(Cc3ccccc3)ccc2n1 | -1 | -2 | 2% | 13% | 94% (active) |
| CCOC(=O)c1ccc(NC(=O)O/N=C(/Cl)C(C)C)cc1 | -4 | -8 | 10% | 91% (active) | 99% (active) |
| NC(=S)NC(=S)Nc1ccccc1 | -5 | 6 | -1% | 1% | 42% |
| NCCNCCNc1ccc(NCCNCCN)c2c1C(=O)c1c(O)ccc(O)c1C2=O | -3 | -3 | -3% | 14% | 53% |
| Cc1cc(N(CCOS(C)(=O)=O)CCOS(C)(=O)=O)ccc1C=Nc1ccc(-c2csc(-c3ccccc3)n2)c(Cl)c1 | -4 | 4 | 72% (active) | 97% (active) | 92% (active) |
| CCOc1c(N=Nc2ccccc2OC)c(C)nn1C(=S)S | 0 | 3 | 10% | 32% | 75% (active) |
| Cc1cccc(/C=N/NC(=S)N2CCCC2)n1 | -6 | -8 | 10% | 93% (active) | 96% (active) |

Source: PubChem BioAssay (NCI)
